Our source for the inhibition values is PubChem BioAssay.

Assay [1] relates to transactivating tegument protein VP16 (Human herpesvirus 1). Briefly: VP16 transactivation reporter inhibitors, counter-screen for SRC2 inhibitor project, cell-based, luminescence, single concentration (AID 652007; in the data active = inhibition above about 36%). The settings on record: cell-based VP16 transactivation luciferase reporter, at 8.9 µM, hits give high values. (In general: The purpose of a counterscreen is to sort out artefacts and off-target activity.)

The target of assay [2] is Nuclear receptor coactivator 2 (Homo sapiens) (UniProt Q15596). In words: SRC2 coactivator transcriptional activity inhibitors, confirmation, cell-based, luminescence, HEK293, triplicate (AID 652008).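 Also: 0% = DMSO-treated cells and 100% = Gossypol at 36 µM.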 To be noted: HEK293 GAL4-SRC2 luciferase reporter, at 8.9 µM, hits give high values. (In general: A reporter such as luciferase makes a cellular process visible.)
Nuclear receptor coactivator 2 (Homo sapiens), sequence (Q15596 whole entry, looked up, the tested form may be a part): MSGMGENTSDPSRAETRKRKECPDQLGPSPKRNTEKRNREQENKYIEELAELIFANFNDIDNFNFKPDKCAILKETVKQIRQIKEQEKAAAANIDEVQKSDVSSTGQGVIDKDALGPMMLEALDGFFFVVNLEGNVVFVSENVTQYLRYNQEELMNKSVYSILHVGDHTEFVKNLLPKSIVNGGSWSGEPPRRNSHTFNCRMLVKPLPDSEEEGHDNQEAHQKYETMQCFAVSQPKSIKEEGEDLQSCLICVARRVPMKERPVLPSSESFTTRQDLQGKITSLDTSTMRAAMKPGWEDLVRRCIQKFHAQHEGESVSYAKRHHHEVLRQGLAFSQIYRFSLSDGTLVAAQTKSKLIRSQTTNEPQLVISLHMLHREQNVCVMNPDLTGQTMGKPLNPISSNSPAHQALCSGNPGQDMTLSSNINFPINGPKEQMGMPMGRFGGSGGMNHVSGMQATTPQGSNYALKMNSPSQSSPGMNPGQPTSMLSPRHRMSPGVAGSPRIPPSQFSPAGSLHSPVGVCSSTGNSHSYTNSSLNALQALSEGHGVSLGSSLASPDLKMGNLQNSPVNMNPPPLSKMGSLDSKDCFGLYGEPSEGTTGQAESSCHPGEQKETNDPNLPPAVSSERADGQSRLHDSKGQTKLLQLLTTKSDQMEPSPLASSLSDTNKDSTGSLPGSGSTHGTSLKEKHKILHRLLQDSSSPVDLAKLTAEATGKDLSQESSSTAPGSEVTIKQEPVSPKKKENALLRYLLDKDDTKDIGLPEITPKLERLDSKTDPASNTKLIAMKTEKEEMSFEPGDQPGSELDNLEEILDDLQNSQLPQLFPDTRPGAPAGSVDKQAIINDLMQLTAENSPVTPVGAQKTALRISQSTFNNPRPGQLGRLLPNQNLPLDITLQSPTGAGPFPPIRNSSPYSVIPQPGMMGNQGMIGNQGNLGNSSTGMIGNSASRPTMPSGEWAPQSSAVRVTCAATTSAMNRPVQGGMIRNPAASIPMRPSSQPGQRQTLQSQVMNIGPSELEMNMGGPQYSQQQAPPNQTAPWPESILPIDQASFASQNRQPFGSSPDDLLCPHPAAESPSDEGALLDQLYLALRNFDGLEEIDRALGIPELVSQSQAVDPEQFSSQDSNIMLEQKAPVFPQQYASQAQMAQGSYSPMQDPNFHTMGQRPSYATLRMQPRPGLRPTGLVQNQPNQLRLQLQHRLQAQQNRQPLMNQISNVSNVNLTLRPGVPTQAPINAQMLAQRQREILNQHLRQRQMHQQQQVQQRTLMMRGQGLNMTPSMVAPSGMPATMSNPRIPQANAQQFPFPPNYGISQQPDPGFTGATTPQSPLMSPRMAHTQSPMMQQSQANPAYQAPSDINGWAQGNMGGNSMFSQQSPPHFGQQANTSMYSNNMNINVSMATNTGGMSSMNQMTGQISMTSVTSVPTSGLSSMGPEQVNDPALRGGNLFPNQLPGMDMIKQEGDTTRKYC

Values without a mark were called inactive. Calls of active or inactive are those of the source.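 The calls were made as follows, unless noted: active = mean inhibition above 46.5%, the solvent-only control mean plus 3 SD; inactive = the rest.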

`CCCCSc1nc(C)cc(SCC(=O)N/N=C/c2cccc(OC)c2O)n1`: the inhibition in assay [1] is -16.2%; in assay [2], 22.5%.
The like results for `O=C(NC1CC1)c1ccc2c(c1)N(Cc1ccc(Cl)cc1)CCS2` were, in that order, 4.34% and 18.6%.
The like results for `CCCCC(=O)Nc1ccc(C)c(S(=O)(=O)N2CCCCCC2)c1` were, in that order, -13.7% and 18.4%.
`COC(=O)C1Cc2ccccc2CN1C(=O)CCl` (centres undefined): the inhibition in assay [1] is 27.7%; in assay [2] it was 33.2%.
On the same counts, the results for `Cc1ccc(C)c(NC(=O)COc2coc(CN3CCc4ccccc4C3)cc2=O)c1` are -2.11% and 22.7%.
On the same counts, the results for `CCN1CCN(C(c2ccc(C(F)(F)F)cc2)c2ccc3cccnc3c2O)CC1` (centres undefined) are -15.7% and 13.2%.
For `Cc1cc(=O)oc2cc(OCC(=O)NC3CCCC3)ccc12`, the inhibition in assay [1] was -12.6%; in assay [2], -25.6%.
On the same counts, the results for `COc1ccc(-c2ncncc2-c2csc(C)n2)c(O)c1` are -10.8% and -21.2%.
The like results for `Cc1cc(Nc2ccccc2)n(C(=O)c2ccc(N)cc2)n1` were, in that order, -71.3% and 0.44%.
On the same counts, the results for `CCC1CSC(Nc2ccc(C(=O)/C=C/c3ccc(OC)c(OC)c3)cc2)=N1` (centres undefined) are 12.8% and 39.9%.
As for `CCOc1ccc(-c2cc(CCCC(=O)NCCc3ccc(OC)c(OC)c3OC)no2)cc1`, the inhibition in assay [1] was 12.8%; in assay [2] it was 34.7%.
For `CCN(C(=O)C1CCCN(c2nnc(-n3cccc3)s2)C1)c1ccccc1C` (centres undefined), the inhibition in assay [1] is 11.5%; in assay [2], 16.4%.
The like results for `NC(=O)c1cc(C(=O)c2ccc(Cl)cc2Cl)c[nH]1` were, in that order, -19.8% and 14.3%.
On the same counts, the results for `NS(=O)(=O)c1ccc(NC(=O)COc2ccc(C(=O)c3ccc(F)cc3)cc2)cc1` are -1.97% and -2.94%.
On the same counts, the results for `COc1ccc([N+](=O)[O-])c(S(=O)(=O)c2ccc(Cl)cc2)n1` are 8.89% and 52.3% (active).
Consider `COc1cc(OC)c(C(=O)C=Cc2ccc(OC)c(OC)c2)c(OC)c1`, for which the inhibition is -5.35% in assay [1] and 6.31% in assay [2].
The like results for `CC(=O)N(CCc1ccccc1)c1ccc2c(c1)C1CC2CCN1C(=O)OCc1ccccc1` (centres undefined) were, in that order, 17% and 18.6%.
The like results for `O=C(COC(=O)c1ccc(Br)o1)NCC(=O)Nc1ccc(F)cc1` were, in that order, -21% and -15.8%.
For `O=C(c1ccc(Cl)cc1)C(CN1CCCC1)c1ccccc1` (centres undefined), the inhibition in assay [1] was 26.1%; in assay [2], 53.9% (active).
For `O=c1c(Br)ccc(Br)cc1Br`, the values for the inhibition in assay [1] and in assay [2] were 97.7% (active) and 99.4% (active), respectively.
On the same counts, the results for `Cn1c(=N)n(CC(=O)c2ccc(F)cc2)c2ccccc21` are -28.2% and -22.8%.
The like results for `CC(C)(C)c1nnc2sc(SCC(=O)c3cccs3)nn2c1=O` were, in that order, 15.5% and 30%.
The like results for `CCOC(=O)c1ccc(-c2ccc(N3C(c4ccsc4)=Cc4ccc(F)cc4C3c3c[nH]c4ccc(C#N)cc34)cc2)cc1F` (centres undefined) were, in that order, -3.42% and 33.6%.
Consider `c1ccc(C2=Nn3c(nnc3-c3ccncc3)SC2)cc1`, for which the inhibition was -2.29% in assay [1] and 34.6% in assay [2].
On the same counts, the results for `Cc1ccc(NC(=O)c2ccc(NC(=O)C3CCCCC3C(=O)O)cc2)cc1` (centres undefined) are -56% and -17.6%.
The like results for `CN1CCC(=NNc2ncnc3sc4c(c23)CCCC4)CC1` were, in that order, -9.72% and -19.6%.
On the same counts, the results for `COC(=O)c1ccc(NC(=O)c2nc(S(=O)(=O)Cc3cccc(C)c3)ncc2Cl)cc1` are 46% (active) and 53.4% (active).
For `O=C1NC(c2ccccc2)Cc2ccncc21` (centres undefined), the results for the inhibition in assay [1] and in assay [2] were -6.21% and -28.4%, respectively.
As for `C=CS(=O)(=O)N(Cc1ccc(C)cc1)[C@@H](CO)C(=O)OC`, the inhibition in assay [1] was 17.1%; in assay [2], 63.8% (active).
On the same counts, the results for `O=C(/C=C/c1cn(-c2ccccc2)nc1-c1cccnc1)c1ccco1` are 29.5% and 39.6%.
The like results for `COc1ccc(C(=O)NC(=C(Cl)Cl)S(=O)(=O)c2ccc(C)cc2)cc1` were, in that order, 3.97% and 36.6%.
The like results for `Cc1cc(C)cc(C(=O)NC(=S)Nc2ccc(-c3cc4ccccc4oc3=O)cc2)c1` were, in that order, -8.51% and 46.7% (active).
For the compound `CCN(CC)c1ccc(/C=N/Nc2nn[nH]n2)cc1`, the figures for the inhibition in assay [1] and in assay [2] were -13.6% and 43.4%, respectively.
On the same counts, the results for `Cc1ccc(NC(=O)c2nc(S(=O)(=O)Cc3ccccc3)ncc2Cl)cc1` are 56.5% (active) and 74.4% (active).
The like results for `Cc1cnc(NC(=O)COc2ccccc2Cl)s1` were, in that order, -10.5% and 18.8%.
On the same counts, the results for `Cc1c([N+](=O)[O-])cnc(Sc2ccccc2)c1[N+](=O)[O-]` are 3.41% and 16.7%.
On to `COc1ccc(CC(=O)NNC(=O)c2ccc(Br)o2)cc1`, for which the figures for the inhibition in assay [1] and in assay [2] were -9.53% and -27.1%, respectively.
On the same counts, the results for `Cc1ccc(CN2C(=O)/C(=C\c3ccc(C(=O)NCc4cccnc4)cc3)Oc3ccccc32)cc1` are -0.83% and 50.2% (active).
For the compound `Cc1c(CCC(=O)O)c(=O)oc2cc(OCc3ccccc3Br)ccc12`, the inhibition in assay [1] was 19.4%; in assay [2], 20.1%.
On to `Cc1ccc2sc(N(CCCN(C)C)C(=O)CCS(=O)(=O)c3ccccc3)nc2c1C`, for which the inhibition is 1.51% in assay [1] and 27.7% in assay [2].
On the same counts, the results for `COc1ccc(S(=O)(=O)Nc2ccc(C)cn2)cc1` are -11.7% and -15.4%.
On the same counts, the results for `COc1cc(/C=C/C(=O)Nc2ccc(OC)c(S(=O)(=O)N3CCOCC3)c2)ccc1OC(F)F` are 11% and 63.1% (active).
The like results for `Cc1nc2ccccc2c2c1C(=O)N(c1ccc(C(=O)O)cc1)C2=O` were, in that order, -3.24% and -28.2%.
Turning to `CCCCN1C[C@@H](COCc2ccccc2)Oc2cc(F)ccc2S1(=O)=O`, the inhibition was -1.24% in assay [1] and 11.9% in assay [2].
In the case of `CC(=O)Nc1ccc(Nc2nc(C)c([N+](=O)[O-])c(N(C)c3ccccc3)n2)cc1`, the inhibition in assay [1] is 32.4%; in assay [2] it was 49.2% (active).
On to `COc1cccc(C(NC(C)=O)c2nc(-c3cccc(C#N)c3)cs2)c1` (centres undefined), for which the results for the inhibition in assay [1] and in assay [2] were -10.7% and -26.2%, respectively.
On the same counts, the results for `COC(=O)c1ccc(Sc2nnnn2-c2ccccc2)c([N+](=O)[O-])c1` are 20.1% and 48.2% (active).
On the same counts, the results for `CC(=O)c1cccc(NC(=O)c2ccccc2N(C)S(=O)(=O)c2ccc(C)cc2)c1` are -5.87% and 0.15%.
With `Cc1nn(C)c(Cl)c1NC(=O)OCc1ccc(Cl)cc1Cl`, the values for the inhibition in assay [1] and in assay [2] were 10.8% and 16.2%, respectively.
On the same counts, the results for `COc1ccc2nc(Sc3c([N+](=O)[O-])nc(C)n3Cc3ccccc3)[nH]c2c1` are 13.1% and 37.8%.
`Cc1ccc(C(=O)Nc2ccc3ccccc3c2)cc1`: the inhibition in assay [1] is -57.4%; in assay [2], 12.1%.
The like results for `Cc1ccc(S(=O)(=O)NNC(=O)c2sc(=S)n(C)c2C)cc1` were, in that order, -4.43% and -17.1%.
The like results for `CC1=CC(C)(C)Nc2ccc(OC(=O)C(C)N3C(=O)c4ccccc4C3=O)cc21` (centres undefined) were, in that order, -33.8% and 20.7%.
For `Cc1c(CCC(=O)N[C@@H](C)C(=O)O)c(=O)oc2cc3oc4c(c3cc12)CCCC4`, the inhibition in assay [1] is 38.8% (active); in assay [2], 60.1% (active).
The like results for `CCOC(=O)c1c(C)[nH]c(C(=O)Nc2ccc(NC(C)=O)cc2)c1C` were, in that order, 6.79% and 8.17%.
On to `Cc1nc2cc(-c3ccccc3)nn2c(C)c1CCC(=O)N1CCN(c2ccccc2)CC1`, for which the inhibition in assay [1] is 3.67%; in assay [2], 52.6% (active).
Take `Cc1cc(C2=NNC(=NC3CC3)SC2)c(C)n1-c1ccccc1`: the inhibition in assay [1] is 83.2% (active); in assay [2], 96.4% (active).
On the same counts, the results for `Cc1ccc(NC(=O)C2CCN(S(=O)(=O)c3ccc(N4CCCC4=O)cc3)CC2)cc1Cl` are 31% and 46.4%.
The like results for `CCC1CN(C(=O)NCc2cccc(OC)c2)c2ccccc2O1` (centres undefined) were, in that order, -11.8% and -14.7%.
`N#Cc1c([N+](=O)[O-])cc([N+](=O)[O-])cc1S(=O)(=O)Cc1ccccc1`: the values for the inhibition in assay [1] and in assay [2] were 96.4% (active) and 98.5% (active), respectively.
For `O=C(CN1C(=O)c2ccccc2S1(=O)=O)c1ccccc1Cl`, the inhibition is 37.8% (active) in assay [1] and 68.9% (active) in assay [2].
The like results for `CCCN1C2CCCC1CC(NC(=O)c1cccc(Cl)c1)C2` (centres undefined) were, in that order, 4.37% and 40.8%.
On the same counts, the results for `CCOc1ccc(N2CC(C(=O)Nc3ccc4c(c3)OCCO4)CC2=O)cc1` (centres undefined) are -5.36% and -6.17%.
The like results for `COc1ccccc1NS(=O)(=O)c1ccc(C)c(C(=O)NC2CCN(Cc3ccccc3)CC2)c1` were, in that order, 17.2% and 36.4%.
Regarding `COc1ccc(C2CC(c3cccs3)=NN2C(=O)CCl)cc1OC` (centres undefined), the inhibition in assay [1] is 42.5% (active); in assay [2], 6.43%.
The like results for `O=C(Nc1ccc2nc3n(c(=O)c2c1)CCCCC3)c1cc([N+](=O)[O-])ccc1F` were, in that order, 32.1% and 30.4%.
Turning to `CC(=O)OC1CCC2(C)C(CCC3C4CC=C(C(C)=O)C4(C)OC(=O)CC32)C1` (centres undefined), the inhibition was 20.8% in assay [1] and 16.1% in assay [2].
The like results for `O=[N+]([O-])c1ccc(Oc2ccc(F)cc2Br)c2ccncc12` were, in that order, 7.49% and 50.2% (active).
For `CC(=O)c1ccc(OC2(C)CCN(Cc3ccc(OC(F)(F)F)cc3)C2)cc1` (centres undefined), the inhibition in assay [1] is -12.4%; in assay [2], -13.5%.
The like results for `CN(Cc1cc(Cl)cc(Cl)c1)CC(C(=O)c1ccccc1)c1ccccc1` (centres undefined) were, in that order, 25% and 47.9% (active).
The like results for `COc1ccc(NC(=O)Cc2nnc(SCC(=O)Nc3ccc(F)cc3)n2C)cc1` were, in that order, -17.1% and -24%.
On the same counts, the results for `CCN(CC)CCNC(=O)c1ccc(NC(=O)c2ccc(S(=O)(=O)N3CCCC3)cc2)cc1` are -4.61% and -8.26%.

A word on the inhibition: it is the change of the read-out against control, counted positive when it falls.
